This is an account of results in PubChem BioAssay (Tox21).

Where “and” joins values, the source holds several entries; their conditions need not be identical. Equal entries are not always repeated. Results filed as inconclusive are left out. Some compounds were tested as several samples or in several runs, with calls that do not always agree. Calls of active or inactive are those of the source. Unless noted, calls come from the whole dose curve; as a rule, active = well fitted curve in the direction sought with a large enough effect in the repeat runs; inconclusive = weak or mixed curves; inactive = no such curve, though single readings can be large; an effect the other way counts as inactive or inconclusive.

Assay [1] in a line: qHTS assay to identify small molecule antagonists of the glucocorticoid receptor (GR) signaling pathway - cell viability counter screen (AID 720693). Note: nearly all actives have a fitted effect of over 55% in size. A general note: qHTS replaces the single test concentration by a dilution series.
Assay [2] in a line: qHTS assay for identifying genotoxic compounds that show differential cytotoxicity against isogenic chicken DT40 cell lines with known DNA damage response pathways - wild type cell line (AID 743012). Note: nearly all actives have a fitted effect of over 60% in size. Note: potency is the fitted concentration of half-maximal effect. Summed up: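 Viability of DNA repair-proficient chicken DT40 cells was assessed by CellTiter-Glo luminescence following 40 h compound exposure at 37 C/5% CO2.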
The nature of assay [3]: qHTS assay for identifying genotoxic compounds that show differential cytotoxicity against isogenic chicken DT40 cell lines with known DNA damage response pathways - Rev3 mutant cell line (AID 743014). Note: nearly all actives have a fitted effect of over 55% in size. Note: potency is the fitted concentration of half-maximal effect.
Assay [4] in a line: qHTS assay for identifying genotoxic compounds that show differential cytotoxicity against isogenic chicken DT40 cell lines with known DNA damage response pathways - Rad54/Ku70 mutant cell line (AID 743015). Note: nearly all actives have a fitted effect of over 60% in size. Note: potency is the fitted concentration of half-maximal effect.
The nature of assay [5]: qHTS assay to identify small molecule antagonists of the androgen receptor (AR) signaling pathway using the MDA cell line - cell viability counter screen (AID 743041; note: nearly all actives have a fitted effect of over 45% in size). Summed up: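 In this qHTS counter assay, fluorescence intensity after CellTiter-Fluor addition indicated viability of MDA-kb2 AR-luc cells given compounds and R1881 for 16 h at 37C.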
A short description of assay [6]: qHTS assay to identify small molecule antagonists of the thyroid receptor (TR) signaling pathway - cell viability counter screen (AID 743064). Note: nearly all actives have a fitted effect of over 50% in size. Note: potency is the fitted concentration of half-maximal effect. The gist of the method: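 Viability of T3-stimulated (1 nM final) GH3.TRE-Luc cells is measured by CellTiter-Fluor fluorescence after 23.5 h compound exposure at 37 °C plus 30 min reagent incubation.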
Assay [7] in a line: qHTS assay to identify small molecule antagonists of the thyroid receptor (TR) signaling pathway (AID 743065). Note: nearly all actives have a fitted effect of over 55% in size. Note: potency is the fitted concentration of half-maximal effect. The gist of the method: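 GH3.TRE-Luc rat pituitary cells carrying two TR response elements driving luciferase were plated for 4 h, given compound plus 1 nM T3 (final), and incubated 23.5 h at 37 C. ONE-Glo luminescence measured reporter inhibition; CellTiter-Fluor fluorescence tracked cytotoxicity.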

Assay [8] deals with thyroid hormone receptor (rat, GH3 cells). Description: qHTS assay to identify small molecule agonists of the thyroid receptor (TR) signaling pathway (AID 743066; calls by dose curve).
Assay [9] addresses Estrogen receptor (Homo sapiens) (UniProt P03372). Description: qHTS assay to identify small molecule antagonists of the estrogen receptor alpha (ER-alpha) signaling pathway (AID 743069; active = well fitted curve in the direction sought with a large enough effect in the signal ratio in the repeat runs, not every such curve was filed as active; the % refers to the signal ratio). The gist of the method: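 A 17beta-estradiol challenge was applied right after compound transfer to ER-alpha-UAS-bla HEK293 cells previously kept in charcoal-stripped serum. Plates stood 18 hr at 37C and 5% CO2; fluorescence was read following 2 hr FRET substrate loading at room temperature.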

The nature of assay [10]: qHTS assay to identify small molecule antagonists of the estrogen receptor alpha (ER-alpha) signaling pathway - cell viability counter screen (AID 743074; calls by dose curve;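 note: HEK293 cells carrying ER-alpha-UAS-bla reporter stimulated with 17beta-estradiol; nearly all actives have a fitted effect of over 45% in size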).
In assay [11] the target is Estrogen receptor (Homo sapiens) (UniProt P03372). Description: qHTS assay to identify small molecule agonists of the estrogen receptor alpha (ER-alpha) signaling pathway (AID 743075; calls by dose curve;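 note: HEK293 GripTite cells with ER-alpha and UAS-driven beta-lactamase reporter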).
Estrogen receptor (Homo sapiens), sequence (P03372 whole entry, looked up): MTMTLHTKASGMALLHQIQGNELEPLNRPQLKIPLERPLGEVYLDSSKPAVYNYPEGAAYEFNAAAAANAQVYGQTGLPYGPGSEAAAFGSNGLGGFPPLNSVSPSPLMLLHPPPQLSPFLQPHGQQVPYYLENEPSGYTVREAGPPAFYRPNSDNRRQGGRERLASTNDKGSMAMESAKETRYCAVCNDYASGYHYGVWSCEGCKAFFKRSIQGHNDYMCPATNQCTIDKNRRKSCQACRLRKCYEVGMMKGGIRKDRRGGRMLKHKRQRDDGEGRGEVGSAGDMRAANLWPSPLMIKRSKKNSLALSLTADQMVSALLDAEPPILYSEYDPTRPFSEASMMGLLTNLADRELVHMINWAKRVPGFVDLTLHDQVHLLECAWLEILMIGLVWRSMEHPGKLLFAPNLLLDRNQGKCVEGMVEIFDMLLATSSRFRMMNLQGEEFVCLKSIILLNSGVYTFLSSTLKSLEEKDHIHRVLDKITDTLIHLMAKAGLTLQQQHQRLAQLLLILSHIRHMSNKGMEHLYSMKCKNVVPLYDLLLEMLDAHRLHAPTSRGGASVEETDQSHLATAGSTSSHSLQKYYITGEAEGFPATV
For assay [12] the target is unchanged. Description: qHTS assay to identify small molecule agonists of the estrogen receptor alpha (ER-alpha) signaling pathway using the BG1 cell line (AID 743079). Note: nearly all actives have a fitted effect of over 20% in size. Note: potency is the fitted concentration of half-maximal effect.
The nature of assay [13]: qHTS assay to identify small molecule antagonists of the estrogen receptor alpha (ER-alpha) signaling pathway using the BG1 cell line (AID 743080; calls by dose curve;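 note: BG1 cells stimulated with 17beta-estradiol alongside compound; series mostly up to about 70 µM; nearly all actives have a fitted effect of over 25% in size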). Summed up:
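Luminescence from a 4×ERE-luciferase reporter in BG1-Luc-4E2 cells served as read-out. Cells, pre-cultured 5 days in stripped-serum phenol-red-free medium, were exposed to compound with 17beta-estradiol co-stimulation for 21.5 h at 37 C.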

The nature of assay [14]: qHTS assay to identify small molecule antagonists of the estrogen receptor alpha (ER-alpha) signaling pathway using the BG1 cell line - cell viability counter screen (AID 743081).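 Note: compound given together with 17beta-estradiol as the ER stimulus; nearly all actives have a fitted effect of over 45% in size.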 Note: potency is the fitted concentration of half-maximal effect.
Assay [15] addresses Aromatase (Homo sapiens) (UniProt P11511). Description: qHTS assay to identify aromatase inhibitors (AID 743083). Note: series mostly up to about 70 µM; nearly all actives have a fitted effect of over 55% in size.
Assay [16] in a line: qHTS assay to identify small molecule antagonists of the androgen receptor (AR) signaling pathway - cell viability counter screen (AID 743033; note: nearly all actives have a fitted effect of over 45% in size).

Aromatase (Homo sapiens), sequence (P11511 whole entry, looked up): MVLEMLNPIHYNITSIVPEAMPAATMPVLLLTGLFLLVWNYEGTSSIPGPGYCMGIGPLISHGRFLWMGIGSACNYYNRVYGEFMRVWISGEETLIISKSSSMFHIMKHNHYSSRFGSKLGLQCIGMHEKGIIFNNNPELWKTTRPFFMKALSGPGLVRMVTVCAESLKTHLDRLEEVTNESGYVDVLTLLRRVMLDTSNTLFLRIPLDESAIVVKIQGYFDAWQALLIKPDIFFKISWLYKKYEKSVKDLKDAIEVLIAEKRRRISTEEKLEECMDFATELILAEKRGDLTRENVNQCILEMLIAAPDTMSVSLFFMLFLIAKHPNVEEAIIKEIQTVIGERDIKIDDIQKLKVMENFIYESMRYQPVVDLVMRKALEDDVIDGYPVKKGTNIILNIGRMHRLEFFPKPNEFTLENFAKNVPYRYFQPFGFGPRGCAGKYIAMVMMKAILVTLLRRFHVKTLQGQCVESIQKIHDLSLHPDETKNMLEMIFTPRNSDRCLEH

For `O=C(N[C@H](CO)[C@H](O)c1ccc([N+](=O)[O-])cc1)C(Cl)Cl`, the Potency result in assay [1], in assay [5], in assay [6], in [7], in [8] and in assay [9] was “inactive” throughout. Besides, the Potency result in assay [10], in assay [11], in assay [12], in assay [13], in assay [14] and in assay [15] was “inactive” each time. The Potency in assay [2] is 5.96 µM (active) and 15.4 µM (active); in assay [3], 7.5 µM (active) and 17.2 µM (active); in [4], 8.41 µM (active) and 19.7 µM (active).
As for `CN1C(=O)C[C@@H](C(=O)N[C@@H](Cc2cnc[nH]2)C(=O)N2CCC[C@H]2C(N)=O)NC1=O`, the Potency result in [1], in [2], in [3], in assay [4], in [5] and in [7] was “inactive” each time. Also, the Potency result in [8], in assay [9], in assay [10], in [11], in [12] and in assay [13] was “inactive” each time. Also, the Potency entry in assay [14] and in assay [15] was “inactive” each time.
For the compound `CCOc1ccc(NC(=S)Nc2ccc(OCC)cc2)cc1`, the Potency result in assay [1], in [2], in assay [3], in assay [16], in assay [5] and in [6] was “inactive” in each case. Moreover, the Potency result in assay [7], in assay [8], in assay [9], in assay [10], in assay [11] and in assay [12] was “inactive” each time. Also, the Potency result in assay [13], in [14] and in [15] was “inactive” each time.
Take `CC(=O)O[C@H]1C[C@@H]2CC[C@@H]3[C@H](CC[C@@]4(C)[C@H]3C[C@H]([N+]3(C)CCCCC3)[C@@H]4OC(C)=O)[C@@]2(C)C[C@@H]1[N+]1(C)CCCCC1`: the Potency entry in assay [1], in assay [2], in assay [3], in assay [4], in assay [5] and in [6] was “inactive” throughout. Further, the Potency result in [7], in assay [8], in [9], in assay [11], in assay [12] and in assay [13] was “inactive” in each case. Besides, the Potency result in assay [14] and in assay [15] was “inactive” each time.
Take `CC[C@@]1([C@@H]2O[C@@H]([C@H]3O[C@@](O)(CO)[C@H](C)C[C@@H]3C)C[C@@H]2C)CC[C@H]([C@]2(C)CC[C@]3(C[C@H](O)[C@@H](C)[C@@H]([C@@H](C)[C@@H](OC)[C@H](C)C(=O)O)O3)O2)O1` (stereo in doubt): the Potency entry in assay [1], in assay [11], in [12] and in assay [15] was “inactive” each time. The Potency in assay [2] was 473 nM (active) and 531 nM (active); in assay [3], 376 nM (active) and 531 nM (active); in assay [4] it was 531 nM (active) and 596 nM (active); in assay [6], 596 nM (active) and 376 nM (active); in [7], 376 nM (active) and 266 nM (active); in assay [14] it was 18.8 µM (active) and inactive.
Turning to `CC(C)c1ccc2sc3ccccc3c(=O)c2c1`, the Potency entry in assay [1], in assay [5], in [6], in assay [7], in assay [8] and in assay [10] was “inactive” in each case. Besides, the Potency result in assay [11], in [14] and in assay [15] was “inactive” in each case. The Potency is 48.6 µM (active) in [2], 54.5 µM (active) in [3], 54.5 µM (active) in assay [4] and 6.11 µM (active) in assay [12].
As for `O=C(O)c1cc(O)c2c(c1)[C@H]([C@H]1c3cc(C(=O)O)cc(O)c3C(=O)c3c(O[C@@H]4O[C@H](CO)[C@@H](O)[C@H](O)[C@H]4O)cccc31)c1cccc(O[C@@H]3O[C@H](CO)[C@@H](O)[C@H](O)[C@H]3O)c1C2=O`, the Potency result in assay [1], in assay [2], in assay [3], in assay [4], in assay [5] and in [7] was “inactive” in each case. Moreover, the Potency result in assay [8], in assay [10], in [14] and in assay [15] was “inactive” each time.
Regarding `Cc1c(O)c(=O)ccn1C`, the Potency entry in assay [1], in assay [2], in [4], in assay [16], in assay [5] and in assay [6] was “inactive” throughout. The Potency entry in assay [7], in [8], in [9], in assay [10], in assay [11] and in assay [12] was “inactive” each time. Besides, the Potency result in assay [13], in assay [14] and in assay [15] was “inactive” each time.
For the compound `CC(=O)OCC(=O)[C@@]1(O)CC[C@H]2[C@@H]3C[C@H](C)C4=CC(=O)C=C[C@]4(C)[C@H]3[C@@H](O)C[C@@]21C`, the Potency entry in [1], in assay [2], in assay [3], in assay [16], in assay [5] and in assay [6] was “inactive” each time. For the same compound, the Potency result in [7], in [8], in assay [10], in assay [11], in assay [14] and in [15] was “inactive” each time. The Potency in assay [12] was 18.8 µM (active).
With `CCCCCN=C(N)N/N=C/c1c[nH]c2ccc(OC)cc12`, the Potency result in [1], in assay [2], in assay [3], in assay [16], in assay [5] and in assay [6] was “inactive” each time. Further, the Potency result in [7], in assay [8], in assay [10], in [14] and in [15] was “inactive” each time.
